Screening data from PubChem BioAssay.
ABCB6 inh MLPCN: inhibitors of human ABC transporter ABCB6; 360,000 tested, 0.19% active; Q9NP58; K562-ABCB6 porphyrin accumulation, flow cytometry, 1 h; hits give low values; fluorescence ratio to DMSO, % at 10 µM;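 active = fluorescence ratio to DMSO below 75%, the collection mean minus 3 SD; inconclusive = too few cells collected in the well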;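 note: signal is porphyrin accumulated inside mitochondria; lower ratio means ABCB6 inhibition with less porphyrin fluorescence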
PHOSPHO1 block: inhibitors of human PHOSPHO1 phosphatase; recombinant PHOSPHO1, absorbance phosphatase assay; inhibition, % at 13.3 µM; AID 1565; 290,000 tested, 1.1% active; in the data active = inhibition above about 60%
Target sequence (Q8TCT1 whole entry, looked up): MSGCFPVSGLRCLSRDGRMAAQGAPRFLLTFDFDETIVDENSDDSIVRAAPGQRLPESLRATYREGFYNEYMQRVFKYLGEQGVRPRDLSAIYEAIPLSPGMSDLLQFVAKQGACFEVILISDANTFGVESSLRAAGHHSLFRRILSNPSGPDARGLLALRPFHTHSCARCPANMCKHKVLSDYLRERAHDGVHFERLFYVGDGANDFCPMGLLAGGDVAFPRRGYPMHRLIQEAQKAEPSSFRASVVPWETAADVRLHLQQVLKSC
eIF4H inh: inhibitors of RNA binding by human eIF4H. 290,000 tested, 0.94% active. eIF4H fluorescence polarization binding assay. inhibition, % at 35 µM;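 note: calls also rest on retests at 20 µM and on dose response follow-up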
MLLE-PAM2 inh: blocks PAM2 peptide binding to the PABP1 MLLE domain; P11940; GST-MLLE / FITC-PAM2 fluorescence polarization; inhibition, % at 20 µM; 360,000 tested, 0.36% active; in the data active = inhibition above about 35%, passing the limit was not always enough
PABP polyA inh: blocks human PABP binding to poly(A) RNA; P11940; fluorescence polarization; calls only at 35 µM; 290,000 tested, 1% active; AID 2014;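 note: calls also rest on retests at 20 µM and on dose response follow-up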
AI-2 QS modul: Vibrio harveyi AI-2 quorum sensing modulation; Vibrio harveyi JMH597 AI-2 luminescence/OD600 ratio, 9 h; hits give low values; strain lacks LuxN and CqsS sensors; 0 = neutral-control median; activity change, % at 7.5 µM; 300,000 tested, 0.4% active; AID 2094; in the data active = activity change below about -75%, passing the limit was not always enough; inconclusive = no clear call, values can overlap the other calls;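 note: luminescence divided by OD600 gain over 9 h not by final OD600 alone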
Of the large screens only hits and unclear results are named; the others gave an inactive call. In the library only some 2.6% were active in any assay of this set; here they are far more common. Unless noted, the rule behind the calls is not given here.

CC(C)(C)C1=Nn2c(nnc2-c2ccccn2)SC1	PHOSPHO1 block 63.2
CCc1ccc(OCC(=O)N/N=C(\C)c2ccc(O)cc2O)cc1	AI-2 QS modul -78
COc1ccc(NC(=O)c2c3c(nc4ccccc24)CCC3)cc1S(=O)(=O)N1CCOCC1	PABP polyA inh active
Cc1ccc(NC(=O)c2c3c(nc4ccccc24)CCC3)cc1S(=O)(=O)N(C)C	eIF4H inh 72.1
O=C(Nc1cccc([N+](=O)[O-])c1)c1cc2ccccc2cc1O	eIF4H inh 61.3, PABP polyA inh active
Clc1nssc1=Nc1ccc(Br)cc1	PHOSPHO1 block 80, AI-2 QS modul inconclusive
COCCN1C[C@@H](CO)O[C@@H](n2cnc3c(NC4CCC4)ncnc32)C1	none (no result: PHOSPHO1 block, eIF4H inh, PABP polyA inh, AI-2 QS modul)
Cc1ccccc1N(C)S(=O)(=O)c1nnc(NC(=O)c2ccccc2F)s1	PHOSPHO1 block 64 (no result: eIF4H inh, PABP polyA inh)
COc1ccc(NC(=O)CN(C)S(=O)(=O)c2ccc3[nH]c(=O)oc3c2)cc1	PHOSPHO1 block 62.9
COCCn1cnnc1SCC(=O)Nc1sc2c(c1C#N)CCC2	none (no result: PHOSPHO1 block, eIF4H inh, PABP polyA inh, AI-2 QS modul)
CC1CCCCC12NC(=O)N(CC(=O)Nc1sc3c(c1C(N)=O)CCC3)C2=O (centres undefined)	eIF4H inh 77.8, PABP polyA inh active
CC1(C(=O)NCC2CC2)CCN1C(=O)C1(c2ccccc2)CC1 (centres undefined)	none (no result: PHOSPHO1 block, eIF4H inh, PABP polyA inh, AI-2 QS modul)
CCSc1nnc([C@@H]2CCCN2C(=O)OC(C)(C)C)o1	PHOSPHO1 block 67.4
Clc1ccc(N=c2ssnc2Cl)nc1	PHOSPHO1 block 92
CN(Cc1c(C(=O)N/N=C/c2ccccc2O)nnn1-c1nonc1N)C1CCCCC1	none (no result: PHOSPHO1 block, eIF4H inh, PABP polyA inh, AI-2 QS modul)
O=C1/C(=C/c2ccco2)SC(=S)N1C1CCS(=O)(=O)C1 (centres undefined)	PABP polyA inh active
COc1cccc2c(=O)c3cccc(N)c3[nH]c12	eIF4H inh 94, PABP polyA inh active
COc1ccc(-c2cc(C(F)(F)F)c(C#N)c(SCC(=O)O)n2)cc1	none (no result: AI-2 QS modul)
CN(CC(=O)Nc1cccc(F)c1)C(=O)CNS(=O)(=O)c1ccc(N(C)C)c([N+](=O)[O-])c1	MLLE-PAM2 inh 46 (no result: PHOSPHO1 block, eIF4H inh, PABP polyA inh)
CCOc1ccc(S(=O)(=O)NCCC(=O)NCC2(N3CCCCC3)CCCCC2)cc1	eIF4H inh 94, PABP polyA inh active
Cc1cc(C)nc(N/N=C/c2ccccc2OCc2ccc(Br)cc2)n1	none
CC(C)NC(=O)c1cccc2c1-c1ccccc1C2=O	none
O=C(O)CSc1ncnc2sc3c(c12)CCC3	eIF4H inh 59.7, PABP polyA inh active
CCOc1ccccc1N(C(=O)c1snc(C(N)=O)c1N)C(CC)C(=O)NC1CCCC1 (centres undefined)	none
CN(C)S(=O)(=O)c1cccc(NC(=S)N/N=C/c2ccc(O)c(O)c2O)c1	eIF4H inh 57, PABP polyA inh active
CCN(C(=O)C(C)N1C(=O)/C(=C/c2ccco2)SC1=S)C1CCS(=O)(=O)C1 (centres undefined)	eIF4H inh 54, PABP polyA inh active
OCc1ccccc1N=c1ssnc1Cl	PHOSPHO1 block 91 (no result: ABCB6 inh MLPCN, MLLE-PAM2 inh)
C#CC(=O)N(c1cccc(OC)c1)C(C(=O)NC1CCCC1)c1cccs1 (centres undefined)	none
COc1ccc(-c2cn3cccnc3n2)cc1NC(=O)c1cc(OC)c(OC)c(OC)c1	eIF4H inh active, PABP polyA inh active
CCOC(=O)N1CCN(C(=O)CSc2ccc(-c3ccc(OC)c(OC)c3)nn2)CC1	none
O=C(CN1CCN(c2ccccn2)CC1)Nc1ccc(Oc2ccccc2)cc1	eIF4H inh active
CC1OC(Oc2c(-c3cc(O)c(O)c(O)c3)oc3cc(O)cc(O)c3c2=O)C(O)C(O)C1O (centres undefined)	none
O=C1NC(=Nc2ccccc2Cl)S/C1=C\c1cc([N+](=O)[O-])ccc1O	PABP polyA inh active
Cc1ccc(-c2cc(-c3ccc(Cl)cc3)c(C#N)c(N)n2)o1	PHOSPHO1 block 72
COc1ccc(NC(=O)COC(=O)c2ccc([N+](=O)[O-])o2)cc1Cl	AI-2 QS modul -89.1
CC(Sc1nnc(COc2ccc([N+](=O)[O-])cc2)n1C)C(=O)O (centres undefined)	none
CCCCCCCCC(c1nc2ccccc2[nH]1)N1CCN=C(c2ccccc2)C1=O (centres undefined)	none (no result: PHOSPHO1 block, eIF4H inh, PABP polyA inh, AI-2 QS modul)
Cc1ccc(Cc2nc(-c3ccccn3)no2)cc1	AI-2 QS modul -85
COc1ccc(Cn2cc(CN3CC(N4CCN(C)CC4)CS3(=O)=O)nn2)cc1 (centres undefined)	none (no result: PHOSPHO1 block, eIF4H inh, MLLE-PAM2 inh, PABP polyA inh, AI-2 QS modul)
CCn1c(SCC(=O)Nc2ccc3c(c2)OCCO3)nnc1-c1ccco1	none
COC(=O)c1[nH]c2ccccc2c1NC(=O)/C=C/c1ccc2c(c1)OCO2	PABP polyA inh active
CC(C)c1ccc(NC(=O)C2(C)Cc3c(-c4ccc5c(c4)OCO5)ccnc3O2)cc1 (centres undefined)	none (no result: PHOSPHO1 block, eIF4H inh, PABP polyA inh, AI-2 QS modul)
Cc1ccc(OCC(=O)Nc2nnc(S(=O)(=O)N3CCC(C)CC3)s2)cc1	eIF4H inh 63
CC(C)n1c(SCC(=O)Nc2nncs2)nnc1-c1ccco1	eIF4H inh 72, PABP polyA inh active (no result: ABCB6 inh MLPCN, MLLE-PAM2 inh)
COc1cccc(-c2nnc(SCC(=O)OC(C)C)n2Cc2ccco2)c1	PHOSPHO1 block 72
Cc1c(NC(=O)COC(=O)c2cc3c4ccccc4n(C)c3s2)c(=O)n(-c2ccccc2)n1C	PHOSPHO1 block 62
CCn1c(SCC(=O)NC(=O)Nc2ccc3c(c2)OCCO3)nnc1-c1cccs1	PHOSPHO1 block 65
CCN(CC(=O)Nc1c(F)cccc1F)C(=O)CSCc1ccc(C)cc1	none (no result: PHOSPHO1 block, eIF4H inh, PABP polyA inh, AI-2 QS modul)
COc1cccc(C2C(C#N)=C(N)OC(C(C)(C)C)=C2C#N)c1 (centres undefined)	none
CCOC(=O)c1cc(-c2ccco2)nn1-c1ccc(C)cc1	none
O=C(NNC(=O)c1ccccc1Br)c1ccc2nc[nH]c2c1	eIF4H inh 83.7, PABP polyA inh active
CCCC(=O)OCC(=O)Nc1cc([N+](=O)[O-])ccc1OC	none
CC(=O)NC(=S)NNC(=O)COc1ccc(Br)cc1	PHOSPHO1 block 61 (no result: AI-2 QS modul)
CCOC(=O)C(Cc1ccccc1)NC(=O)CCc1nnc2ccc(N3CCCCC3)nn12 (centres undefined)	none
CC(CNc1ccccc1O)C(=O)O (centres undefined)	MLLE-PAM2 inh 76.0
Cc1nnc(SCC(=O)Nc2nc(-c3ccccc3)cs2)n1N	PHOSPHO1 block 69
CC(=O)Oc1ccc(/C=N/NC(=O)C2CCCN2S(=O)(=O)c2ccc(Cl)cc2)cc1 (centres undefined)	PHOSPHO1 block 73
CC1=Nc2cc(C(=O)O)ccc2Sc2c(C)ccc(C)c21	none
CCN(C)C1CN(Cc2cn(Cc3ccc(C(F)(F)F)cc3)nn2)S(=O)(=O)C1 (centres undefined)	none (no result: PHOSPHO1 block, eIF4H inh, MLLE-PAM2 inh, PABP polyA inh, AI-2 QS modul)
O=C(CN1CCN(c2ccccn2)CC1)Nc1ccccc1	none
COC(=O)c1sccc1-c1ccc(/C=N/OC(=O)c2ccccc2)o1	ABCB6 inh MLPCN 54, eIF4H inh inconclusive, PABP polyA inh inconclusive
COc1ccc(/C=C2\SC(=S)N(CC(=O)NC3CCS(=O)(=O)C3)C2=O)cc1 (centres undefined)	none
CCn1c(SCC(=O)N/N=C/C(C)=C/c2ccco2)nnc1-c1ccccc1	PHOSPHO1 block 70
Cc1nc2nc[nH]c2cc1Br	none
COc1ccc(-c2csc(C(O)c3ccc(F)cc3)n2)cc1OC (centres undefined)	none (no result: PHOSPHO1 block, eIF4H inh, PABP polyA inh, AI-2 QS modul)
Cc1cnc(C(=O)OCc2ccc(C#N)cc2)cn1	none
Cc1nc(N)sc1-c1csc(N(C)c2ccc(O)cc2)n1	PHOSPHO1 block 85, eIF4H inh 92, PABP polyA inh active
CC(NC(=O)CCC(=O)Nc1ccccc1O)c1ccccc1 (centres undefined)	none (no result: PHOSPHO1 block, eIF4H inh, PABP polyA inh)
